Sampled rows, rich in hits. Any-hit rate of the full collection: about 19%.
SW480 rereplic – DNA re-replication induction in SW480 cells | actives 1.8% (n = 340,000) | SW480 DNA re-replication, Hoechst DNA content imaging, 48 h | Potency, µM (top dose mostly 46.1 µM), for inactives: at the top dose re-replication activation, most hits filed as activators; note: potency is the fitted concentration of half-maximal effect; % of control where 0% means no effect; nearly all actives have a fitted effect of over 55% in size
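Readout is total intensity of Hoechst-stained nuclei, excited at 405 nm and collected at 500-530 nm. Compound treatment lasted 48 hr at 37 C in 5% CO2 before staining.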
MCF10A rereplic – inducers of DNA re-replication in MCF 10A breast cells | MCF 10A DNA re-replication, Hoechst nuclear intensity, 48 h | Potency, µM (titrated, usually from 46.1 µM), for the others: at the top dose activity, positive = re-replication, usual class: activators | actives 2.9% (n = 350,000); note: potency is the fitted concentration of half-maximal effect; % of control where 0% means no effect; nearly all actives have a fitted effect of over 50% in size
IL-1B inflam inh – inflammasome signaling inhibition, IL-1 beta readout. THP-1 LPS/ATP IL-1B secretion, AlphaLISA, 16 h; hits give low values. activity change, % at 57.5 µM. actives 4.7% (n = 360,000); in the data active = activity change below about -50%; inconclusive = mostly about -30% to -49%; note: % is set by controls: 0 for no effect and ±100 for the full control effect
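Secreted IL-1B measured by AlphaLISA bead assay after 16 h compound exposure of THP-1 cells; compounds (final up to 57.5 uM) added 1 h before LPS (250 ng/mL) and ATP (1.25 mM) stimulation; lower signal means less secretion.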
TDP1 cell noCPT – qHTS for Inhibitors of human tyrosyl-DNA phosphodiesterase 1 (TDP1): qHTS in cells in absence of CPT; actives 15% (n = 420,000); Potency, µM (titrated, usually from 46.2 µM), without a hit: at the highest dose activity change, negative = growth inhibition, usual class: inhibitors; DT40 Tdp1-/- hTDP1 cells, no CPT, ATP luminescence, 48 h; note: potency is the fitted concentration of half-maximal effect; % is set by controls: 0 for no effect and ±100 for the full control effect; nearly all actives have a fitted effect of over 55% in size
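Camptothecin absent (DMSO only). Human TDP1-complemented DT40 knockout cells, 400 cells/well, 37 °C for minimum 48 hr; ATP measured via CellTiter-Glo, 30 min dark incubation, luminescence.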
Chronic BCR inh – blocks chronic active B-cell receptor signaling | actives 0.05% (n = 340,000) | ABC-DLBCL IkBa-CBG/CBR reporter, luminescence ratio, 4 h | AID 493014 | Potency, µM (doses to about 46.1 µM), for the others: at the highest dose activity change, negative = inhibition, most hits filed as inhibitors; active = well fitted inhibition curve with a large enough effect in the signal ratio, with a control signal flat, not every such curve was filed as active; inconclusive = small, poorly fitted or top-dose-only effect, or effect the other way, or a change in a side signal; the % refers to the signal ratio;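 note: potency is the fitted concentration of half-maximal effect; plate controls were basal doxycycline-induced cells for no effect and cells given 10 µM MG132 for full effect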
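Concentration-response series (up to 46 uM) were applied to TMD8 dual-reporter cells for 4 h at 37C with doxycycline. Green/red ratio, after filter-overlap correction, defined %Activity; red signal alone was normalised to basal cells and zero luminescence.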
DT40 TDP1 CPT – DT40-hTDP1 cell growth loss with CPT; chicken DT40 Tdp1-/-;hTDP1 cells + 20 nM CPT, ATP luminescence, 48 h; Potency, µM (series often up to 46.2 µM), for inactives: top-dose activity change, negative = growth inhibition, usual class: inhibitors; actives 12% (n = 420,000); note: potency is the fitted concentration of half-maximal effect; % is set by controls: 0 for no effect and ±100 for the full control effect; nearly all actives have a fitted effect of over 55% in size
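Chicken DT40 Tdp1-/- cells stably complemented with human TDP1 were seeded at 400 cells/well in medium containing 20 nM camptothecin, exposed to pin-transferred compounds, and grown at 37 °C for at least 48 hr. Viability was read as ATP luminescence.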
* = called active by the depositor; i = inactive; ? = inconclusive; nt = no result given; [ ] = remark or other dose. Unless noted, calls come from the whole dose curve; as a rule, active = well fitted curve in the direction sought with a large enough effect; inconclusive = small, poorly fitted or top-dose-only effect, or another doubt; inactive = no such curve, though single readings can be large; an effect the other way counts as inactive or inconclusive.

SMILES	SW480 rereplic	MCF10A rereplic	IL-1B inflam inh	TDP1 cell noCPT	Chronic BCR inh	DT40 TDP1 CPT
CC(C)CN(CC(C)C)c1nc(N)c(C#N)c(CC#N)c1C#N	17%	?	14	?	?	?
Cc1c(C(=O)N2CCN(C/C=C/c3ccccc3)CC2)oc2c(F)cccc12	-4%	11%	-4	?	-19%	?
CC12CCC(=O)C=C1CCC1C2C(O)CC2(C)C1CCC2(O)C(=O)CO (centres undefined)	-1%	3%	?	?	?	-15%
COCCN(Cc1cc2cc3c(cc2nc1Cl)OCO3)C(=O)c1ccc(C)cc1	?	3%	29	13µM*	?	?
O=C(NC1CCCc2c1cnn2-c1cc(F)cc(F)c1)c1ccncc1 (centres undefined)	3%	1%	25	-18%	-6%	-27%
CCOC(=O)/C=C(\C)Sc1cc(O)c2ccccc2c1O	17%	?	-62*	1.2µM*	-23%	0.92µM*
Cc1ccc2c(c1)c(N=NC(N)=S)c(O)n2Cc1ccccc1	0%	14%	22	3.3µM*	1%	4.1µM*
CCOC(=O)C1=CN(Cc2ccco2)S(=O)(=O)NC1c1cccc(OC)c1 (centres undefined)	?	?	-4	-27%	0%	?
CCCn1c(=O)c(C(=O)NC(C)c2ccccc2)c(O)c2ccccc21 (centres undefined)	2%	6%	2	26µM*	?	?
CCCCCCCCCCCCCCCC(=O)O[C@H](CC(=O)O)C[N+](C)(C)C	nt	nt	nt	30µM*	nt	?
CCN1CCN(C(=O)C2CCC(=O)N(Cc3cccc(C(F)(F)F)c3)C2)CC1 (centres undefined)	-8%	-2%	i	0%	1%	-7%
Cc1ccc(NC(=O)C2(c3ccccc3)CC2(Cl)Cl)cc1C (centres undefined)	4%	21µM*	-10	16µM*	21%	?
CCN1CCN(c2ncnc3c2c(-c2ccccc2)cn3-c2ccc(F)cc2)CC1	-6%	1%	-15	?	6%	?
O=[N+]([O-])c1ccc(Nc2ccc(F)cc2)nc1	0%	-2%	-11	?	?	?
CCN1CCCc2cc(CN(CCN3CCOCC3)C(=S)Nc3cccc(OC)c3)ccc21	23%	12%	-2	21µM*	-5%	?
Cc1ccc(C(=O)OCC(=O)Nc2ccc3c(c2)OCO3)c(O)c1	-5%	0%	-5	-20%	?	-24%
COc1ccc(-c2csc(NC(=S)NC(=O)c3ccco3)n2)cc1Br	21%	?	-7	2.9µM*	?	10µM*
CCOC(=O)c1cc2c(ccn2C)n1CC(=O)N(Cc1ccccc1)c1ccc(F)cc1	18%	?	8	-2%	7%	-27%
O=C(Nc1ccccc1)N1CCC(c2nc(-c3ccc(S(=O)(=O)N4CCOCC4)cc3)no2)CC1	5.8µM*	1.8µM*	42	3.3µM*	-13%	4.1µM*
Cc1cnc(-n2ncc(C(=O)NCCCc3ccncc3)c2C)nc1-c1ccc(F)cc1	nt	nt	nt	-13%	nt	10%[9.04 µM]
CC(C)CC(=O)Nc1ccc2nc(SCC(=O)N3CCc4ccccc43)sc2c1	nt	nt	nt	2.9µM*	nt	5.2µM*
COc1c(Cl)cc(Cl)cc1/C=N/NC(=O)c1nnn(-c2nonc2N)c1CN1CCC(C)CC1	?	5.8µM*	-17	?	-1%	15µM*
O=C(NCC(O)c1ccc2ccccc2c1)c1c(F)cccc1F (centres undefined)	5%	7%	-17	-3%	?	-11%
COc1ccc(CC(N)c2csc(NC(=O)Nc3ccccc3C(C)(C)C)n2)cc1 (centres undefined)	nt	nt	-52*	?	nt	?
CCN1CCN(c2nc(-c3ccccc3)c3ccccc3n2)CC1	21µM*	15µM*	?	?	?	?
SMILES	SW480 rereplic	MCF10A rereplic	IL-1B inflam inh	TDP1 cell noCPT	Chronic BCR inh	DT40 TDP1 CPT
CCCCN1C(=O)NC2NC(=O)NC21 (centres undefined)	-2%	0%	-92*	-2%	?	3%
NC(Cc1ccc(Cl)cc1)c1csc(Nc2nccc(C(F)(F)F)n2)n1 (centres undefined)	nt	nt	-56*	?	nt	?
Nc1nc(Cl)nc2c1ncn2[C@H]1C[C@H](O)[C@@H](CO)O1	?	?	56	0.21µM*	?	0.18µM*
CCOC(=O)C1=CNS(=O)(=O)NC1CCc1ccccc1 (centres undefined)	?	?	9	23µM*	3%	?
COc1ccc(C)cc1S(=O)(=O)N1CCN(C(=O)c2ncoc2-c2ccccc2F)CC1	-1%	16%	13	?	16%	-1%
Cc1cccc(C)c1NC(=O)C1(C)CN(S(C)(=O)=O)CC(=O)N1CCc1c[nH]c2ccccc12 (centres undefined)	nt	nt	-25	1%	nt	15%
Cc1c([C@H]2[C@@H](CC#N)C2(C)C)c2ccccc2n1C	-6%[9.22 µM]	-2%	9	-9%	?	-32%
CCn1cc(C(=O)N[C@@H](C)C(=O)NCCCn2ccnc2)c(=O)c2cc3c(cc21)OCO3	?	0%	-2	13%	-2%	-2%
CC(=O)Nc1cc[n+](CC(=O)c2ccc(Cl)cc2)cc1	-3%	5%	0	-11%	1%	8%
COC(=O)c1c(-c2cccnc2)csc1NC(=O)c1ccc2c(c1)OCO2	?	-1%	i	23µM*	-1%	?
COc1ccc(CC(N)c2csc(Nc3cc(NCc4ccco4)ncn3)n2)cc1 (centres undefined)	nt	nt	-51*	13µM*	nt	?
COc1ccc(Br)cc1CN1CCN(Cc2c[nH]c3ccccc23)CC1	?	?	-74*	7.3µM*	?	4.6µM*
O=C(c1ccc(Cl)cc1)C(CN1CCCCC1)c1ccccc1 (centres undefined)	?	?	-103*	2.1µM*	?	1.6µM*
CC(NC(=O)CCc1nnc(-c2ccc(-c3ccccc3)cc2)o1)c1nc2ccccc2[nH]1 (centres undefined)	13%	?	?	16µM*	?	18µM*
CCOc1ccccc1Nc1sc(C(=O)c2ccccc2)c(N)c1C(=O)Nc1ccc(F)cc1	nt	nt	nt	13µM*	-9%	?
NC1CONC1=O (centres undefined)	nt	nt	nt	?	nt	-18%
O=C(NCC1CCCO1)C(c1ccc(F)cc1)N(C(=O)Cn1nnc(-c2ccc(F)cc2)n1)c1cccc(O)c1 (centres undefined)	?	15%	-17	9.2µM*	-2%	?

Assay outcomes deposited in PubChem BioAssay by National Center for Advancing Translational Sciences (NCATS).
